Experimental data from PubChem BioAssay (NCI).
Where “and” joins values, the source holds several entries; their conditions need not be identical. Identical values can stand only once. The panel holds about 83,000 compounds, 20% with a hit somewhere; the sample as a whole holds those more often.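 Step 1: grow cells in 96-well plates. Step 2: add test compound at a single concentration. Step 3: incubate 48 h. Step 4: record percent growth.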 Where a structure was tested more than once in an assay, its records may differ in their call. Calls of active or inactive are those of the source. The calls were made as follows: active = growth percent below 10; inactive = the rest.

Legend:
Experiment in all cases: NCI-60 one-dose screen, 48 h (100 = growth as untreated, 0 = no growth, -100 = all killed)
Conditions in all cases: 10 µM unless noted
[1] = system: DU-145 prostate
[2] = system: K-562 leukemia
[3] = system: MALME-3M melanoma
[4] = system: MDA-MB-231 breast
[5] = system: RXF 393 renal
[6] = system: SF-268 CNS
[7] = system: SF-295 CNS
[8] = system: SF-539 CNS
[9] = system: UACC-257 melanoma
[10] = system: M14 melanoma

## CN(C)c1ccc2nc3ccc(=[N+](C)C)cc-3sc2c1
[1]
  growth: 33.3% (inactive) and 39.8% (inactive) and 87.1% (inactive)
[2]
  growth: 27.4% (inactive) and 41.7% (inactive) and 43.5% (inactive)
[3]
  growth: -30.4% (active) and -12.7% (active) and 48.8% (inactive)
[4]
  growth: 8.14% (active) and 10% (active) and 33.4% (inactive)
[5]
  growth: 79.9% (inactive) and 65.7% (inactive) and 82.6% (inactive)
[6]
  growth: 27.7% (inactive) and 22.8% (inactive) and 26.2% (inactive)
[7]
  growth: 17.2% (inactive) and 17.6% (inactive) and 43% (inactive)
[8]
  growth: 28.4% (inactive) and 3.79% (active) and 15.5% (inactive)
[9]
  growth: -12.8% (active) and -22.4% (active) and 17.8% (inactive)
[10]
  growth: 2.78% (active) and 3.94% (active) and 15.5% (inactive)

## Oc1ccc(/C=C/c2ccccc2)cc1
[1]
  growth: 50.9% (inactive) and 58.4% (inactive)
[2]
  growth: 64.7% (inactive) and 58.4% (inactive)
[3]
  growth: 97.9% (inactive) and 71.7% (inactive)
[4]
  growth: 57.4% (inactive) and 47.1% (inactive)
[5]
  growth: 75.9% (inactive) and 91% (inactive)
[6]
  growth: 53.7% (inactive) and 62.5% (inactive)
[7]
  growth: 82.8% (inactive) and 81% (inactive)
[8]
  growth: 79.6% (inactive) and 68.7% (inactive)
[9]
  growth: 100% (inactive) and 87.9% (inactive)
[10]
  growth: 68% (inactive) and 73.4% (inactive)

## CC1=C(/C=C/C(C)=C/C=C/C(C)=C/C=N/NC(=S)NC(=S)N/N=C/C=C(C)/C=C/C=C(C)/C=C/C2=C(C)CCCC2(C)C)C(C)(C)CCC1
[1]
  growth: 45.4% (inactive) and 40.3% (inactive)
[2]
  growth: 1.87% (active) and -33.1% (active)
[3]
  growth: -42.6% (active) and -41.6% (active)
[4]
  growth: 21.6% (inactive) and -34.1% (active)
[5]
  growth: -98.2% (active)
[6]
  growth: 30.9% (inactive) and -13% (active)
[7]
  growth: 30.3% (inactive) and -7.18% (active)
[8]
  growth: -82.5% (active) and -94.5% (active)
[9]
  growth: 12.7% (inactive) and -28.3% (active)
[10]
  growth: -94.8% (active) and -97.5% (active)

## c1ccc(NCc2ccc3c(c2)OCO3)cc1
[1]
  growth: 111% (inactive) and 108% (inactive)
[2]
  growth: 105% (inactive) and 98.7% (inactive)
[3]
  growth: 106% (inactive) and 119% (inactive)
[4]
  growth: 100% (inactive) and 106% (inactive)
[5]
  growth: 104% (inactive) and 95.2% (inactive)
[6]
  growth: 99.1% (inactive) and 99.4% (inactive)
[7]
  growth: 105% (inactive)
[8]
  growth: 102% (inactive) and 91.4% (inactive)
[9]
  growth: 101% (inactive) and 97.5% (inactive)
[10]
  growth: 101% (inactive)

## COC(=O)/C=C/c1cc(O)c2c(c1)C(C(=O)OC)C(c1ccc(O)c(O)c1)O2 (stereo not given)
[1]
  growth: 11.7% (inactive) and 7.05% (active)
[2]
  growth: 9.16% (active) and 9.69% (active)
[3]
  growth: 72.1% (inactive) and 69% (inactive)
[4]
  growth: 13.5% (inactive) and 18% (inactive)
[5]
  growth: 55.9% (inactive) and 30% (inactive)
[6]
  growth: 34.1% (inactive) and 28.5% (inactive)
[7]
  growth: 19.2% (inactive) and 22.4% (inactive)
[8]
  growth: 5.8% (active) and 3.46% (active)
[9]
  growth: 62.4% (inactive) and 60.6% (inactive)
[10]
  growth: 2.19% (active) and 6.67% (active)

## Cn1c(SSc2ccc(-c3cccnc3)n2C)ccc1-c1cccnc1
[1]
  growth: 115% (inactive) and 107% (inactive)
[2]
  growth: 75.9% (inactive) and 7.91% (active)
[3]
  growth: 102% (inactive) and 105% (inactive)
[4]
  growth: 91.4% (inactive) and 110% (inactive)
[5]
  growth: 105% (inactive) and 110% (inactive)
[6]
  growth: 82.1% (inactive) and 93.5% (inactive)
[7]
  growth: 77.9% (inactive) and 93.7% (inactive)
[8]
  growth: 116% (inactive) and 122% (inactive)
[9]
  growth: 86.1% (inactive) and 93.8% (inactive)
[10]
  growth: 101% (inactive) and 98.4% (inactive)

## CCCCOc1cc(C(=O)NCCN(CC)CC)c2ccccc2n1
[1]
  growth: 109% (inactive) and 106% (inactive)
[2]
  growth: 92.4% (inactive) and 104% (inactive)
[3]
  growth: 93% (inactive) and 106% (inactive)
[4]
  growth: 86.5% (inactive) and 96.9% (inactive)
[5]
  growth: 80.7% (inactive) and 94% (inactive)
[6]
  growth: 103% (inactive) and 101% (inactive)
[7]
  growth: 92.5% (inactive) and 97.5% (inactive)
[8]
  growth: 95.2% (inactive) and 106% (inactive)
[9]
  growth: 62.2% (inactive)
[10]
  growth: 93.8% (inactive) and 105% (inactive)

## N=C1N=C(N)CS1
[1]
  growth: 115% (inactive)
[2]
  growth: 105% (inactive)
[3]
  growth: 114% (inactive)
[4]
  growth: 115% (inactive)
[5]
  growth: 99.4% (inactive)
[6]
  growth: 107% (inactive)
[7]
  growth: 96.5% (inactive)
[8]
  growth: 110% (inactive)
[9]
  growth: 106% (inactive)
[10]
  growth: 108% (inactive)

## CC(C)CNC(=O)c1ccccc1C(=O)NC1(C(=O)NCC(C)C)CCCC1
[1]
  growth: 111% (inactive) and 109% (inactive)
[2]
  growth: 102% (inactive)
[3]
  growth: 125% (inactive)
[4]
  growth: 109% (inactive) and 105% (inactive)
[5]
  growth: 113% (inactive) and 130% (inactive)
[6]
  growth: 104% (inactive)
[7]
  growth: 111% (inactive) and 105% (inactive)
[8]
  growth: 100% (inactive)
[9]
  growth: 102% (inactive) and 106% (inactive)
[10]
  growth: 108% (inactive) and 102% (inactive)

## CC1CCCC(=O)O1 (stereo not given)
[1]
  growth: 106% (inactive) and 107% (inactive)
[2]
  growth: 104% (inactive) and 108% (inactive)
[3]
  growth: 104% (inactive)
[4]
  growth: 103% (inactive) and 111% (inactive)
[5]
  growth: 101% (inactive) and 112% (inactive)
[6]
  growth: 102% (inactive) and 111% (inactive)
[7]
  growth: 99.5% (inactive) and 102% (inactive)
[8]
  growth: 100% (inactive) and 94.7% (inactive)
[9]
  growth: 104% (inactive) and 98.9% (inactive)
[10]
  growth: 101% (inactive) and 105% (inactive)

## O=C1OC2(c3ccccc31)c1ccc(O)c(O)c1Oc1c2ccc(O)c1O
[1]
  growth: 116% (inactive) and 119% (inactive)
[2]
  growth: 115% (inactive) and 92.6% (inactive)
[3]
  growth: 126% (inactive) and 114% (inactive)
[4]
  growth: 110% (inactive) and 108% (inactive)
[5]
  growth: 102% (inactive) and 120% (inactive)
[6]
  growth: 108% (inactive) and 114% (inactive)
[7]
  growth: 110% (inactive) and 130% (inactive)
[8]
  growth: 108% (inactive) and 125% (inactive)
[9]
  growth: 106% (inactive)
[10]
  growth: 113% (inactive)

## O=[N+]([O-])c1ccccc1N(S(=O)(=O)c1ccccc1)S(=O)(=O)c1ccccc1
[1]
  growth: 118% (inactive) and 99.7% (inactive)
[2]
  growth: 93% (inactive) and 113% (inactive)
[3]
  growth: 120% (inactive) and 109% (inactive)
[4]
  growth: 112% (inactive) and 96.5% (inactive)
[5]
  growth: 119% (inactive) and 108% (inactive)
[6]
  growth: 96.3% (inactive) and 95.2% (inactive)
[7]
  growth: 108% (inactive) and 77.6% (inactive)
[8]
  growth: 117% (inactive) and 104% (inactive)
[9]
  growth: 85.7% (inactive) and 92.4% (inactive)
[10]
  growth: 128% (inactive) and 98.6% (inactive)

## CN(Cc1ccccc1)Cc1ccccc1
[1]
  growth: 107% (inactive)
[2]
  growth: 113% (inactive)
[3]
  growth: 91.4% (inactive)
[4]
  growth: 106% (inactive)
[5]
  growth: 104% (inactive)
[6]
  growth: 97.1% (inactive)
[7]
  growth: 112% (inactive)
[8]
  growth: 99.2% (inactive)
[9]
  growth: 99.8% (inactive)
[10]
  growth: 102% (inactive)

## NC(=O)c1ccccc1OCC(O)CO (stereo not given)
[1]
  growth: 114% (inactive)
[2]
  growth: 107% (inactive)
[3]
  growth: 115% (inactive)
[4]
  growth: 103% (inactive)
[5]
  growth: 98.9% (inactive)
[6]
  growth: 105% (inactive)
[7]
  growth: 83.1% (inactive)
[8]
  growth: 90.2% (inactive)
[9]
  growth: 97.9% (inactive)
[10]
  growth: 112% (inactive)
